Results from PubChem BioAssay (NCATS).
Inconclusive results are not listed. The source made the active and inactive calls. Calls come from the whole dose curve; as a rule, active = well fitted inhibition curve with a large enough effect; inconclusive = small, poorly fitted or top-dose-only effect; inactive = flat fitted curve, though single readings scatter. Where a SMILES comes first, the peptide text is derived from it. The star is where a group is joined. Cbz = O=C(OCc1ccccc1)*; CH2F = FC*

Legend:
Test in all cases: Cytotoxic Profiling of Annotated Libraries Using Quantitative High-Throughput Screening (AID 1296008); note: nearly all actives have a fitted effect of over 60% in size
Details in all cases: Five cell lines viability, CellTiter-Glo ATP luminescence, 48-72 h; max response: stronger effect = lower value
CRL-7250 = normal cell line; tested on: CRL-7250
In short: (§1)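 Compounds were pin-transferred onto cells and incubated 48 or 72 hr at 37 degree Celsius, 95% humidity. CellTiter-Glo was added, plates sat 10 min at room temperature, then ATP-coupled luminescence was imaged as the viability read-out.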

HEK293 = tested on: HEK293
In short: as §1

HaCat = tested on: HaCat
In short: as §1

KB-3-1 = tested on: KB-3-1
In short: as §1

NIH3T3 = tested on: NIH3T3
In short: as §1

Measured: max response
% is set by controls: 0 for no effect and ±100 for the full control effect.

COC(=O)C(CC1(O)c2ccccc2N2C(=O)C(C)(C)N(O)C21)n1cnc2ccccc2c1=O (stereo not given)
inactive: CRL-7250 | HEK293 3.97% | HaCat | KB-3-1 0.0146% | NIH3T3 2.61%

COc1ccccc1CN[C@H]1CCCN[C@H]1c1ccccc1
inactive: CRL-7250 | HEK293 -1.91% | HaCat | KB-3-1 1.76% | NIH3T3

CC(=O)OC/C(=C/C(=O)O)CC[C@@H]1C(CO)=CC[C@@H]2C(C)(C)CCC[C@@]12C
inactive: CRL-7250 1.35% | HEK293 1.68% | HaCat | KB-3-1 | NIH3T3 -1.93%

CC1=C(C(=O)OC2OC(COC3OC(CO)C(O)C(O)C3O)C(O)C(O)C2O)C(C)(C)CCC1 (stereo not given)
inactive: CRL-7250 -6.15% | HEK293 1.47% | HaCat | KB-3-1 | NIH3T3 0.403%

CC(=O)O[C@H]1[C@H](OC(=O)C(C)C)[C@]2(C)OC3(CC[C@]2(C)[C@H]2CCC[C@]4(CO4)[C@]12C)COC(=O)C3 (stereo not given in full)
inactive: CRL-7250 -5.19% | HEK293 -0.769% | HaCat | KB-3-1 4.61% | NIH3T3 -0.316%

COc1cc(C2Oc3c(OC)cc(/C=C/C(=O)OC4CC(O)(C(=O)O)CC(O)C4O)cc3C2CO)ccc1O (stereo not given)
inactive: CRL-7250 -7.61% | HEK293 1.22% | HaCat | KB-3-1 9.01% | NIH3T3

COc1cc(/C=C/C(=O)O[C@@H]2C[C@@](O)(C(=O)O)C[C@@H](O)[C@@H]2O)ccc1O
inactive: CRL-7250 -0.566% | HEK293 0.393% | HaCat -12% | KB-3-1 0.239% | NIH3T3

C=C1C(=O)O[C@@H]2/C=C(\C)CC/C=C(\C(=O)O[C@@H]3O[C@H](CO)[C@@H](O)[C@H](O)[C@H]3O)CC[C@@H]12
inactive: CRL-7250 4.73% | HEK293 -0.494% | HaCat | KB-3-1 -8.71% | NIH3T3 -22.6%

C=C1CCC2[C@@](C)(C(=O)O)CCC[C@@]2(C)[C@@H]1CCc1ccoc1 (stereo not given in full)
inactive: CRL-7250 -7.76% | HEK293 -0.447% | HaCat -0.12% | KB-3-1 -3.34% | NIH3T3

COc1ccc(CC(NC(C)=O)C(=O)O)cc1 (stereo not given)
inactive: CRL-7250 0.775% | HEK293 -3.66% | HaCat | KB-3-1 6.09% | NIH3T3 1.53%

COc1cc(C(=O)OC[C@H]2O[C@@H](OC(C)(C)C(=O)O)[C@H](O)[C@@H](O)[C@@H]2O)cc(OC)c1O
inactive: CRL-7250 -2.21% | HEK293 -6.34% | HaCat | KB-3-1 | NIH3T3

COc1ccc(C2OCC3C(c4cc(OC)c5c(c4)OCO5)OCC23)cc1OC (stereo not given)
inactive: CRL-7250 3.22% | HEK293 1.08% | HaCat | KB-3-1 -4.07% | NIH3T3

C=C1C(=O)OC[C@H]2C(C(=O)O)=CC3CC(C)(C)C[C@@]132 (stereo not given in full)
inactive: CRL-7250 | HEK293 4.17% | HaCat | KB-3-1 | NIH3T3

Cn1c2ccc(NC(=O)c3ccccc3)cc2c(=O)n2nc(C(=O)O)cc12
inactive: CRL-7250 | HEK293 -1.26% | HaCat | KB-3-1 0.84% | NIH3T3

C=CCC1=C[C@]2(OC)[C@H](C)[C@@H](c3ccc(OC)c(OC)c3)O[C@]2(OC)CC1=O
inactive: CRL-7250 4.13% | HEK293 -10.4% | HaCat -0.368% | KB-3-1 | NIH3T3

CCN(CCN(C)C)C(=O)CNCc1cc(C(N)=O)ccn1
inactive: CRL-7250 | HEK293 1.94% | HaCat | KB-3-1 7.84% | NIH3T3

COC(=O)CC[C@H](NC(=O)[C@H](CC(C)C)NC(=O)OCc1ccccc1)C(=O)N[C@@H](Cc1cnc[nH]1)C(=O)N[C@@H](CC(=O)OC)C(=O)CF (Cbz-LE(OMe)HD(OMe)-CH2F)
inactive: CRL-7250 | HEK293 2.63% | HaCat | KB-3-1 | NIH3T3

COC(=O)[C@H](Cc1cccc(C(=N)N)c1)[C@@H](C)NC(=O)c1ccc(-c2cc[n+]([O-])cc2)cc1
inactive: CRL-7250 -2.22% | HEK293 3.53% | HaCat | KB-3-1 | NIH3T3 0.404%

C[C@H]1[C@H](C)CC[C@]2(C(=O)O)CC[C@]3(C)C(=CCC4[C@@]5(C)C[C@@H](O)[C@H](O)C(C)(C)C5CC[C@]43C)[C@H]12 (stereo not given in full)
inactive: CRL-7250 | HEK293 3.03% | HaCat -6.87% | KB-3-1 -2.55% | NIH3T3

CC1(C)CC[C@]2(C(=O)O[C@@H]3O[C@H](CO[C@@H]4O[C@H](CO)[C@@H](O)[C@H](O)[C@H]4O)[C@@H](O)[C@H](O[C@@H]4O[C@H](CO)[C@@H](O)[C@H](O)[C@H]4O)[C@H]3O)[C@H](O)C[C@]3(C)C(=CCC4[C@@]5(C)CC[C@H](O[C@@H]6OC[C@@H](O)[C@H](O)[C@H]6O)[C@@](C)(C(=O)O)C5CC[C@]43C)[C@@H]2C1 (stereo not given in full)
inactive: CRL-7250 -2.05% | HEK293 -13.5% | HaCat -5.99% | KB-3-1 2.29% | NIH3T3
